Experimental data taken from PubChem BioAssay (NCATS).
A number with no mark means an inactive call. Results filed as inconclusive are left out. The source made the active and inactive calls. Unless noted, calls follow the shape of the dose curve; as a rule, active = well fitted curve in either direction with a large enough effect (not every such curve was filed as active); inconclusive = small, poorly fitted or top-dose-only effect, or another doubt; inactive = flat fitted curve, though single readings scatter.

Assays:
[1] = target: Lysosomal acid glucosylceramidase (Homo sapiens) (UniProt P04062); assay: Glucocerebrosidase-p2 (AID 348; in the data active = potency below about 10 µM; also: potency is read from the fitted curve at half-maximal effect); conditions: purified GBA, blue fluorogenic substrate, 40 min
Summary of the method: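 Compounds titrated from 0.6 nM upwards against 0.2 nM enzyme in pH 5.9 citric acid/KH2PO4, taurocholate, tween-20; blue fluorogenic substrate 80 uM, 40 min room temperature, stopped and read Ex 365/Em 440 for AC50.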

[2] = AP1 Signaling Pathway (AID 357); conditions: ME-180 AP-1-bla reporter, EGF-induced, beta-lactamase ratio, 5 h; at 7.69 µM (top of the series) unless noted;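 also: ME-180 reporter cells stimulated with EGF at its EC50 level; % is scaled to controls: 0 for no effect and ±100 for the full control effect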
Summary of the method: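 AP-1-bla ME-180 cells, Opti-MEM + 0.5% dialyzed FBS, plated overnight 37 °C. Cpd titration + EC50 EGF, 5 h 37 °C. CCF4 2.5 h RT; ex 405, em 460/530 ratio → %activity, AC50.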

[3] = target: Cytochrome P450 1A2 (Homo sapiens) (UniProt P05177); assay: p450-cyp1a2 (AID 410; calls by dose curve; also: potency is read from the fitted curve at half-maximal effect;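 as to activity change, negative = inhibition: -100% = full effect of reference inhibitor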); conditions: recombinant CYP1A2, luciferin-ME demethylation, luminescence; series mostly up to 11.4 µM
Summary of the method: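 Human CYP1A2 (20nM) demethylated Luciferin-ME at its Km (100uM) in 100mM KPO4. After 10 min compound preincubation, NADPH regeneration ran the reaction 60 min at room temperature. Luciferin was read by luminescence, normalized to 57 uM furafylline.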

[4] = NFAT Signaling Pathway (AID 444); conditions: Jurkat NFAT-bla M1, carbachol, beta-lactamase ratio, 5 h; at 7.69 µM (top of the series) unless noted;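 also: carbachol stimulus at about its EC50 of 1 µM final; % is scaled to controls: 0 for no effect and ±100 for the full control effect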
Summary of the method: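 Jurkat cells with NFAT-driven β-lactamase reporter and co-expressed M1 receptor, stimulated with carbachol (final 1 uM, ~EC50), compound titration, 5 h at 37 °C. CCF4 loaded 1 h at RT; 460/530 nm ratio gave %activity and AC50.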

[5] = Stat Signaling Pathway (AID 446); conditions: ME-180 SIE beta-lactamase reporter, IL-6 stimulated, 5 h; at 7.69 µM (top of the series) unless noted;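 also: ME-180 cervical cancer cells given 40 pM IL-6 alongside compound; SIE-controlled beta-lactamase reporter measured as 460/530 nm FRET emission ratio; % is scaled to controls: 0 for no effect and ±100 for the full control effect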
Summary of the method: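 ME-180 cells carrying a SIE-driven beta-lactamase reporter are stimulated with 40 pM IL-6 for 5 h at 37C in the presence of compound. The 460/530 nm FRET substrate ratio is read after 2.5 h at RT. Data are normalised to 300 pM IL-6 and to 125 nM JAK inhibitor controls.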

[6] = target: Glucocorticoid receptor (Homo sapiens) (UniProt P04150); assay: GR-GFP Redistribution (AID 450;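 active = compounds whose dose series gives a full or clear partial fitted curve of increased nuclear translocation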; also: potency is read from the fitted curve at half-maximal effect); conditions: U2OS GR-GFP nuclear translocation, laser cytometry, 2 h
[7] = target: Glucocorticoid receptor (Homo sapiens) (UniProt P04150); assay: GR-EFC Redistribution (AID 451; calls by dose curve; also: potency is read from the fitted curve at half-maximal effect); conditions: CHO-K1 GR-EFC translocation, beta-gal luminescence, 2 h
Summary of the method: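 CHO-K1 cells expressing nuclear EA and GR-ED fragments of b-gal; compounds titrated up to 46 uM final, 2 h at 37 C. GR nuclear translocation read as complemented b-gal luminescence after 1 h RT detection.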

[8] = target: Mitogen-activated protein kinase 10 (Mus musculus) (UniProt Q61831); assay: JNK3 AlphaScreen Assay (AID 530); conditions: JNK3 lysate, c-Jun phosphorylation; series mostly up to 57.1 µM;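 also: kinase came from lysate of stimulated human HepG2 cells; signal reports phosphorylation of biotinylated GST-cJun 1-79 at Ser73 with 10 µM ATP; % is scaled to controls: 0 for no effect and ±100 for the full control effect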
Summary of the method: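 qHTS format: compounds tested as titrations against IL-1beta/TNF-alpha-activated HepG2 lysate JNK3 with biotin-GST-cJun substrate and 10 uM ATP at room temperature. Loss of anti-phospho-cJun AlphaScreen signal indicates inhibition.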

[9] = target: 3',5'-cyclic-AMP phosphodiesterase 4B (Homo sapiens) (UniProt Q07343); assay: qHTS Assay for Inhibitors of PDE-IV (AID 607; active = well fitted activation curve with a large enough effect in the main read-out, with a control signal flat, not every such curve was filed as active; also: % of control where 0% means no effect); conditions: HEK293 ACTOne CNG channel cells, membrane potential fluorescence; series mostly up to 22.9 µM
Summary of the method: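 HEK293 ACTOne cells with CNG channel (1000/well), endogenous PDE4; membrane potential dye, compounds up to 22.9 uM final. Fluorescence Ex 535/Em 590; RO 20-1724 (100 uM final) as reference.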

[10] = qHTS Assay for Identification of Small Molecule Agonists for Hypoxia Response Element Signaling Pathway (AID 914; active = well fitted activation curve with a large enough effect in the signal ratio, with a control signal flat, not every such curve was filed as active; the % refers to the signal ratio; also: % of control where 0% means no effect); conditions: ME-180 (cervical carcinoma) HRE-bla reporter, beta-lactamase ratio, CoCl2, 17 h; active compounds read high
Summary of the method: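 qHTS titration; ME-180 HRE-bla cells; EC50 CoCl2 co-treatment, 17 h at 37 degrees Celsius; CCF4 dye, ex 405nm, em 460nm and 530nm; %Activity from ratio; AC50.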

[11] = target: Cytochrome P450 2C9 (Homo sapiens) (UniProt P11712); assay: qHTS Assay for Inhibitors and Substrates of Cytochrome P450 2C9 (AID 883; active = well fitted curve in the direction sought with a large enough effect; an effect the other way counts as inactive or inconclusive; also: nearly all actives have a fitted effect of over 60% in size; also: potency is read from the fitted curve at half-maximal effect); conditions: recombinant CYP2C9, luciferin-H luminescence, 60 min; series mostly up to 57.1 µM
Summary of the method: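 Human CYP2C9 (10nM) with Luciferin-H at 100uM (its KM) in 25mM KPO4; compound preincubated 10 min at 37C, then NADPH regeneration for 60 min at 37C. Luciferin read by luminescence after detection reagent; normalized to 57uM sulphaphenazole as full inhibition.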

[12] = target: Cytochrome P450 2D6 (Homo sapiens) (UniProt P10635); assay: qHTS Assay for Inhibitors and Substrates of Cytochrome P450 2D6 (AID 891; active = well fitted curve in the direction sought with a large enough effect; an effect the other way counts as inactive or inconclusive; also: nearly all actives have a fitted effect of over 60% in size; also: potency is read from the fitted curve at half-maximal effect); conditions: recombinant CYP2D6, luciferin-ME EGE luminescence; series mostly up to 11.4 µM
Summary of the method: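 Human CYP2D6 (5 nM) with 30 uM Luciferin-ME EGE (at Km) in 100 mM KPO4, compound preincubated 10 min, then NADPH regeneration system for 60 min at room temperature. Luciferin read by luminescence; normalized to 1.43 uM quinidine.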

[13] = target: Cytochrome P450 3A4 (Homo sapiens) (UniProt P08684); assay: qHTS Assay for Inhibitors and Substrates of Cytochrome P450 3A4 (AID 884; active = well fitted curve in the direction sought with a large enough effect; an effect the other way counts as inactive or inconclusive; also: potency is read from the fitted curve at half-maximal effect; nearly all actives have a fitted effect of over 50% in size); conditions: recombinant CYP3A4, Luciferin-PPXE luminescence; series mostly up to 57.1 µM
Summary of the method: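 20 nM human CYP3A4 with 25 uM Luciferin-PPXE (at KM) in 200 mM KPO4, preincubated 10 min with compound; NADPH regeneration started a 60 min RT reaction. Luciferin detected by luminescence, normalized to 57 uM ketoconazole as full inhibition.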

[14] = target: Cytochrome P450 3A4 (Homo sapiens) (UniProt P08684); assay: qHTS Assay for Activators of Cytochrome P450 3A4 (AID 885; active = well fitted curve in the direction sought with a large enough effect; an effect the other way counts as inactive or inconclusive; also: nearly all actives have a fitted effect of over 65% in size); conditions: recombinant CYP3A4, Luciferin-PPXE luminescence, 60 min; series mostly up to 57.1 µM
Summary of the method: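 Human CYP3A4 (20 nM) with Luciferin-PPXE at 25 uM (its KM) in 200 mM KPO4; 10 min compound preincubation, then NADPH regeneration and 60 min reaction at RT. Luciferin read by luminescence; normalized to 57 uM ketoconazole full inhibition.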

[15] = target: Cytochrome P450 2C19 (Homo sapiens) (UniProt P33261); assay: qHTS Assay for Inhibitors and Substrates of Cytochrome P450 2C19 (AID 899; active = well fitted curve in the direction sought with a large enough effect; an effect the other way counts as inactive or inconclusive; also: nearly all actives have a fitted effect of over 60% in size; also: potency is read from the fitted curve at half-maximal effect); conditions: recombinant CYP2C19, luciferin-H EGE luminescence; series mostly up to 11.4 µM
Summary of the method: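 5 nM human CYP2C19 with 10uM Luciferin-H EGE (at KM) in 50mM KPO4, compound preincubated 10 min at 37C, then NADPH regeneration for 60 min at 37C. Luciferin read by luminescence after detection reagent; normalized to 57uM ketoconazole as full inhibition.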

Sequence of Cytochrome P450 2D6 (Homo sapiens) (P10635 whole entry, looked up): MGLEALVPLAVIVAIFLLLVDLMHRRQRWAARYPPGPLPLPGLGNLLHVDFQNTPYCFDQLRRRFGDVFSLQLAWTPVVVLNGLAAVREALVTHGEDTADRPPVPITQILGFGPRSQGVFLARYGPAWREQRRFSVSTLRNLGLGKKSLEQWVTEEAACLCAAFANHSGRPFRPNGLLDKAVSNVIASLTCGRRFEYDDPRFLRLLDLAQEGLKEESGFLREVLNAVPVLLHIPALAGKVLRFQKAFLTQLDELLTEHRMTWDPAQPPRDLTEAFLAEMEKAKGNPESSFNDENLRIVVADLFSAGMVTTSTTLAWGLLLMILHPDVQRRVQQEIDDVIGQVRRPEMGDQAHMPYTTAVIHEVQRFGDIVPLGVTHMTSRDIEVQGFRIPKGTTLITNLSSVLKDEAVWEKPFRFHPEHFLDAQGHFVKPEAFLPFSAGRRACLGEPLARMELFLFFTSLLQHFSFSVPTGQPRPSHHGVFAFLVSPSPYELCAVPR
Sequence of Cytochrome P450 1A2 (Homo sapiens) (P05177 whole entry, looked up): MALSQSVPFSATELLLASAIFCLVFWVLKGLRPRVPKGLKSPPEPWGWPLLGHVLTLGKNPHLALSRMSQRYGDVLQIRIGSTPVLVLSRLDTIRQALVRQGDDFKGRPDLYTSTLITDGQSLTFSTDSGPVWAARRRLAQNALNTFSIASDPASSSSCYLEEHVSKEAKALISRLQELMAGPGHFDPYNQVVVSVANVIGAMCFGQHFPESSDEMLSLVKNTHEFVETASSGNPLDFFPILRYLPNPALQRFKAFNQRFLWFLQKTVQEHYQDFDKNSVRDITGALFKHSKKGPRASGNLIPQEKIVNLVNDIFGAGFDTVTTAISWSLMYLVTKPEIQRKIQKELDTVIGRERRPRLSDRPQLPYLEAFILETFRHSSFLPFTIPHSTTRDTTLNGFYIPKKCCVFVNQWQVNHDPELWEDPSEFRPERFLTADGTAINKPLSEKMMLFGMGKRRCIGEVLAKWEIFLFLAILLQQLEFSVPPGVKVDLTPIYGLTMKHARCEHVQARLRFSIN
Sequence of Cytochrome P450 3A4 (Homo sapiens) (P08684 whole entry, looked up): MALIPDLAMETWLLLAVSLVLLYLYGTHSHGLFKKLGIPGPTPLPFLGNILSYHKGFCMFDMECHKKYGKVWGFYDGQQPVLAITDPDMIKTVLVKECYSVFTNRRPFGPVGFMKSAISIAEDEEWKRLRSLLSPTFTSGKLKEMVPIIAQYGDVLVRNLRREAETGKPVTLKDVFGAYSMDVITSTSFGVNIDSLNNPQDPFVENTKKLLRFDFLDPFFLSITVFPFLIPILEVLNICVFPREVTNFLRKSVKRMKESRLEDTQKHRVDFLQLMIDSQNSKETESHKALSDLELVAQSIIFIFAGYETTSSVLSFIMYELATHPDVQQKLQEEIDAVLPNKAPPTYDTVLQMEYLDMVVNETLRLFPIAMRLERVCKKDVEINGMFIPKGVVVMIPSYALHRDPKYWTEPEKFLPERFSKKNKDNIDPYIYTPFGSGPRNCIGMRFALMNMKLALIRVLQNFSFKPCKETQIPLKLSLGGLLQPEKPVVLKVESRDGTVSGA
Sequence of Cytochrome P450 2C19 (Homo sapiens) (P33261 whole entry, looked up): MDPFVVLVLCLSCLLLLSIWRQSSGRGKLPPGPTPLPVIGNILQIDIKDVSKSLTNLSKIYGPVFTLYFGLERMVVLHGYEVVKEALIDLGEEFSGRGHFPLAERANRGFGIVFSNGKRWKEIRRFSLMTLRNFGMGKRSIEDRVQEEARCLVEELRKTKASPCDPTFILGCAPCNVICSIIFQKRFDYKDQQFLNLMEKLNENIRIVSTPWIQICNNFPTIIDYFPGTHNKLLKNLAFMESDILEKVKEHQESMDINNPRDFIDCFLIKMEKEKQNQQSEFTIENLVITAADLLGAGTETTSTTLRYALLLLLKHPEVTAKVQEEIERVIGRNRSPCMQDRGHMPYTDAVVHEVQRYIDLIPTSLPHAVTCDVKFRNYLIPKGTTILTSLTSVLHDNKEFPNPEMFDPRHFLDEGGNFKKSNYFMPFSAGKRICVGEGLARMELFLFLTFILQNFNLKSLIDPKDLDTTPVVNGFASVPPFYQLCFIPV
Sequence of Glucocorticoid receptor (Homo sapiens) (P04150 whole entry, looked up, the tested form may be a part): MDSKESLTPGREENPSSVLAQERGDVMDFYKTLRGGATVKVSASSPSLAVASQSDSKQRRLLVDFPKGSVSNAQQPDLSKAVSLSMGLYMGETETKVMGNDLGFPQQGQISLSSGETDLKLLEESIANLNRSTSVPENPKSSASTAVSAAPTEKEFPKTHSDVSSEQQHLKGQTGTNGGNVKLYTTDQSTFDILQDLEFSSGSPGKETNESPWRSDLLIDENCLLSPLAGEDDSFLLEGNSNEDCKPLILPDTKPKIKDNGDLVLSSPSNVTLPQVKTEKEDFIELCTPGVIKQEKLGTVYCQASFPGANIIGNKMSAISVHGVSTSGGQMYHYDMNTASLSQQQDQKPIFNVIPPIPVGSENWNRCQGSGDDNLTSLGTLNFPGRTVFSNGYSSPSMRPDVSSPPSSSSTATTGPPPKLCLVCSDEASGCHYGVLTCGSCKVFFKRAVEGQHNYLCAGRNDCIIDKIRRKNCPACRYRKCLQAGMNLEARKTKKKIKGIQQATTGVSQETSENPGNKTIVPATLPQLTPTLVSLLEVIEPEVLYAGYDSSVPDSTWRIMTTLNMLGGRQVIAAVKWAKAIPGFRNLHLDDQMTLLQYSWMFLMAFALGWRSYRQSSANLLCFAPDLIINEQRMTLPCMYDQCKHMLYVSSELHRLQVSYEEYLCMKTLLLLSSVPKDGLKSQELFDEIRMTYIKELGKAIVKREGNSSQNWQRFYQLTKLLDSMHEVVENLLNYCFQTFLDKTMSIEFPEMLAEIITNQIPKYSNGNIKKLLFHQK
Sequence of 3',5'-cyclic-AMP phosphodiesterase 4B (Homo sapiens) (Q07343 whole entry, looked up): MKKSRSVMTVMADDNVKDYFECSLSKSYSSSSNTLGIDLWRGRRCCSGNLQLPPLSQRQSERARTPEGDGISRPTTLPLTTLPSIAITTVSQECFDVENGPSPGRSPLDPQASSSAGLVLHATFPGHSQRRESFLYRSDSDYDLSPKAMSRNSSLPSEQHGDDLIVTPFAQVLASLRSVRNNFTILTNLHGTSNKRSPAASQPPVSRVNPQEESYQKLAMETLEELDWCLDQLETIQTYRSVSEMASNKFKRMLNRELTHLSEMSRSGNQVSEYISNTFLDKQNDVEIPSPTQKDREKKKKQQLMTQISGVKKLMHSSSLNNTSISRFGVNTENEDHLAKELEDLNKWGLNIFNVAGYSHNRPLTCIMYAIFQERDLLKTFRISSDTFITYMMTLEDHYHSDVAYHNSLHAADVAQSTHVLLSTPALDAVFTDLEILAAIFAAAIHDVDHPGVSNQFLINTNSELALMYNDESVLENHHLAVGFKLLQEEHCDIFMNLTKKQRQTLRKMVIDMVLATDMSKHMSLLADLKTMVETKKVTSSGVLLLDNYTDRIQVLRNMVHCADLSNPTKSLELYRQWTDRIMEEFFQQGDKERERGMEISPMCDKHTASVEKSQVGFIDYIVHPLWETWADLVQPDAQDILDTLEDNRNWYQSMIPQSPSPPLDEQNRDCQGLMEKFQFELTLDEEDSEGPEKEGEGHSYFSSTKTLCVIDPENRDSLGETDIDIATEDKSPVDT
Sequence of Cytochrome P450 2C9 (Homo sapiens) (P11712 whole entry, looked up): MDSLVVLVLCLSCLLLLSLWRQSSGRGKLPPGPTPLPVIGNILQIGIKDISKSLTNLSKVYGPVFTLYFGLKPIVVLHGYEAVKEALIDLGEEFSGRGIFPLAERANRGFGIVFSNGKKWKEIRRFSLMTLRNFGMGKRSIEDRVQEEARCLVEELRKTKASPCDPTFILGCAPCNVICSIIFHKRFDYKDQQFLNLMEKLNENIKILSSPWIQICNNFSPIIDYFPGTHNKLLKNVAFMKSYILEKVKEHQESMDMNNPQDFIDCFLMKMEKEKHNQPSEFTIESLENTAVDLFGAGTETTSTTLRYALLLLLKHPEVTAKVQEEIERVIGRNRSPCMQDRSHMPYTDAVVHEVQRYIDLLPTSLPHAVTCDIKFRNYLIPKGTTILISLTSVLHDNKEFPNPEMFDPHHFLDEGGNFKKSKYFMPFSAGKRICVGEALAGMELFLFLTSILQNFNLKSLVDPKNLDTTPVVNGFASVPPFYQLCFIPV
Sequence of Lysosomal acid glucosylceramidase (Homo sapiens) (P04062 whole entry, looked up): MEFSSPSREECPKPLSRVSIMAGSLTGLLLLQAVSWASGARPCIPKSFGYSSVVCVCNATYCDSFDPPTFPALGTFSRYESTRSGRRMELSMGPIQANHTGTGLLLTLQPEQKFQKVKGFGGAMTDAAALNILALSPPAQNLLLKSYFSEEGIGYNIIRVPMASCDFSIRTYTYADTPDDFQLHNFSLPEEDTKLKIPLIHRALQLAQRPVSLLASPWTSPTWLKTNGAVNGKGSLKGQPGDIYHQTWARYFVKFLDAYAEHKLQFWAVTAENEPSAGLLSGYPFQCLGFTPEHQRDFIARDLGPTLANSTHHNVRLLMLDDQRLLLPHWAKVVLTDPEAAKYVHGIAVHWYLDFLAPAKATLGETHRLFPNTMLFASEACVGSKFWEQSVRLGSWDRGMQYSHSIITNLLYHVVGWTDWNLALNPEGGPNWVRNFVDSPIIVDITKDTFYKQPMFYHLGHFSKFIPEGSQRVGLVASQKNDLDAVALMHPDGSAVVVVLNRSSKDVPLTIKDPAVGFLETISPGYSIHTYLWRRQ

Structure (SMILES)	Potency [1] [µM]	activity change, negative = inhibition [2] [%]	activity change, negative = inhibition [3]	activity change, negative = inhibition [4] [%]	activity, negative = inhibition [5] [%]	Potency [6] [µM]	Potency [7] [µM]	activity change, negative = inhibition [8]	outcome [9]	activation [10] [%]	Potency [11]	Potency [12]	Potency [3]	Potency [13]	activity change, positive = activation [14]	Potency [15]	activity change, negative = inhibition [11]
N#CCCCC[N+]12CN3CN(CN(C3)C1)C2	> 11.4	12.8	15% [at 2.29 µM]	5.06	-17.9	> 46	> 9.22	0.429% [at 11.4 µM]	inactive								
CC(=O)OC1=CC2=CC[C@H]3[C@H]4CCC(=O)[C@@]4(C)CC(=O)[C@]3(S)[C@]2(C)CC1	> 11.4	-0.915	-9.4% [at 2.29 µM]	2.48	-7.63	> 46	> 9.22	-3.16% [at 11.4 µM]	inactive	-4.78							
O=C(C[C@H](c1ccccc1)c1c(O)c2ccccc2oc1=O)c1ccccc1	> 11.4	2.29	-12.6% [at 2.29 µM]	11.4	-9.56	> 46	> 9.22	-4.41% [at 11.4 µM]			0.631 µM (active)						
N=C(N)n1cc(/C=N\N=C(N)N)cn1	> 11.4	8.06	7.8% [at 2.29 µM]	8.05	9.59	> 46	> 9.22	6.38% [at 11.4 µM]	inactive			inactive					
Nc1ccc(S(=O)(=O)c2ccc(NCN3C(=O)NC(=O)C(=O)C3=O)cc2)cc1	> 11.4	-11.3		14.2	-4.49	> 46	> 9.22	1.4% [at 11.4 µM]	inactive				inactive	2 µM (active)	-78% [at 11.4 µM]	inactive	
CC(C)c1ccc(C(O)(C(=O)O)c2ccc(C(C)C)cc2)cc1	> 11.4	2.63		-9.63	4.5	> 46	> 9.22	5.33% [at 11.4 µM]				inactive	inactive				
O=C(O)C(=O)Cc1ccc2c(c1)OCO2	> 11.4	6.13		16.4	3.17	> 46	> 9.22	4.31% [at 11.4 µM]	inactive	-7.84			3.98 µM (active)			inactive	
Cc1c([C@@H](C)[C@H]2NC[C@H](C)C[C@@H]2O)ccc2c1C[C@@H]1[C@H]2CC=C2C[C@@H](O)CC[C@@]21C	> 11.4	-4.38	1.3% [at 2.29 µM]	-6.08	-1.08	> 46	> 9.22	-0.822% [at 11.4 µM]	inactive	4.43					-38% [at 11.4 µM]		
CC(C)C(=O)CP(=O)(O)O	> 11.4	10.1		7.02	5.14	> 46	> 9.22	3.33% [at 11.4 µM]	inactive				inactive				
Nc1nnnn1CCO	> 11.4	7.2		8	12	> 46	> 9.22	3.27% [at 11.4 µM]		12.2			6.31 µM (active)				
NCCP(=O)(O)O	> 11.4	3.81		9.11	10.6	> 46	> 9.22	3.4% [at 11.4 µM]		0.635			inactive				
C[C@@H](O)CN(CCN(C[C@@H](C)O)C[C@@H](C)O)C[C@@H](C)O.O=[N+]([O-])O.[Cu]	> 11.4	-0.101		-2.32	2.41	> 46	> 9.22	-3.67% [at 11.4 µM]			0.794 µM (active)		5.01 µM (active)			0.398 µM (active)	
Oc1ccc([C@H](O)[C@@H]2CCCCN2)cc1O	> 11.4	-22.3		5.42	8.8	> 46	> 9.22	1.46% [at 11.4 µM]	inactive				inactive				
COc1cc(CCN)c(OC)c(OC)c1	> 11.4	7.8		-9.45	-3.83	> 46	> 9.22	4.46% [at 11.4 µM]	inactive				3.16 µM (active)				
O=C(O)CN1C(=O)CN=C(c2ccccn2)c2cc(Cl)ccc21	> 11.4	0.0967		-1.6	6.14	> 46	> 9.22	3.65% [at 11.4 µM]	inactive				1.26 µM (active)				
N[C@H](Cc1c[nH]c2ccccc12)P(=O)(O)O	> 11.4	-3.26		-3.98	-3.09	> 46	> 9.22	4.66% [at 11.4 µM]	inactive				inactive				
Nc1nc(N)c(N=Nc2ccc([As](=O)(O)O)c(O)c2)c(N)n1	> 11.4	1.26		-7.71	-1.21	> 46	> 9.22	1.64% [at 11.4 µM]	inactive				6.31 µM (active)				
O=C(O)Cc1ccc([N+](=O)[O-])cc1[N+](=O)[O-]	> 11.4	-0.903		-1.68	5.17	> 46	> 9.22	4.4% [at 11.4 µM]	inactive				3.98 µM (active)				
[N-]=[N+]=CC(=O)CC[C@H](N)C(=O)O	> 11.4	6.38		-6.88	6.39	> 46	> 9.22	31.7% [at 11.4 µM]	inactive				inactive				
O=C(O)C(C(=O)O)P(=S)(S)c1ccccc1 (stereo not given)	> 11.4	3.83		11.1	2.85	> 46	> 9.22	2.73% [at 11.4 µM]	inactive				inactive				
CC(C)CC(=O)C[C@H](O)C(Cl)(Cl)Cl	> 11.4	3.65		-9	-1.91	> 46	> 9.22	5.57% [at 11.4 µM]	inactive				inactive				
CCC1=C(C[C@H]2NCCc3cc(OC)c(OC)cc32)C[C@H]2c3ccccc3CCN2C1	> 11.4	9.05		-19.1	8.03	> 46	> 9.22	5.5% [at 11.4 µM]				0.316 µM (active)	inactive		-34.9% [at 11.4 µM]		
[N-]=[N+]=NCC(=O)c1c[nH]c(=O)[nH]c1=O	> 11.4	12.2	0.1% [at 2.29 µM]	5.05	1.86	> 46	> 9.22	0.476% [at 11.4 µM]	inactive								
Cc1ccc(OP(=O)(Oc2ccc(C)cc2)N2C=Cc3ccccc3[C@H]2C#N)cc1	> 11.4	0.753		-17.9	-13.5	> 46	> 9.22	7.39% [at 11.4 µM]	inactive				3.98 µM (active)	2.51 µM (active)		2.51 µM (active)	45.9% [at 11.4 µM]
